Bioassay records (PubChem)
An excerpt weighted towards active compounds, which were near 8.7% of everything screened.
Sfp PPTase inh – qHTS Assay for Inhibitors of Bacillus subtilis Sfp phosphopantetheinyl transferase (PPTase); 4'-phosphopantetheinyl transferase ffp (Bacillus subtilis), Q9F4F7; Biochemical Sfp PPTase activity, qHTS; Potency, µM, for inactives: largest response in the series, negative = inhibition, usual class: inhibitors; 310,000 compounds, 3.5% hits; AID 1490, 2009;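 also: the enzyme is Sfp with the accession as filed and its product quenches rhodamine fluorescence; 0% = enzyme reaction without inhibitor and -100% = no enzyme wells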
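After 15 min at room temperature with compound, 15 nM Sfp received 5 uM rhodamine-CoA plus 12.5 uM BHQ-2-ybbR (50 mM Hepes pH 7.6, 10 mM MgCl2). Rate came from the fluorescence difference over 30 min, ex 525/em 598 nm.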
JMJD2A Tudor inh – qHTS Assay for Inhibitors of JMJD2A-Tudor Domain | Lysine-specific demethylase 4A (Homo sapiens), O75164 | AlphaScreen JMJD2A-Tudor / H3K4me3 peptide binding | Potency, µM (series often up to 114 µM), without a hit: top-dose activity change, negative = inhibition, most hits filed as inhibitors | 390,000 compounds, 4.4% hits; also: % is scaled to controls: 0 for no effect and ±100 for the full control effect; nearly all actives have a fitted effect of over 50% in size
BAZ2B inh – qHTS Assay for Inhibitors of BAZ2B; AID 504333, 2011; AlphaScreen BAZ2B-H3K14Ac peptide displacement; 360,000 compounds, 4.4% hits; Potency, µM (top dose mostly 114 µM), for inactives: top-dose activity change, negative = inhibition, hits mostly inhibitors; also: % is scaled to controls: 0 for no effect and ±100 for the full control effect; nearly all actives have a fitted effect of over 60% in size
Target sequence (Q9UIF8 whole entry, looked up): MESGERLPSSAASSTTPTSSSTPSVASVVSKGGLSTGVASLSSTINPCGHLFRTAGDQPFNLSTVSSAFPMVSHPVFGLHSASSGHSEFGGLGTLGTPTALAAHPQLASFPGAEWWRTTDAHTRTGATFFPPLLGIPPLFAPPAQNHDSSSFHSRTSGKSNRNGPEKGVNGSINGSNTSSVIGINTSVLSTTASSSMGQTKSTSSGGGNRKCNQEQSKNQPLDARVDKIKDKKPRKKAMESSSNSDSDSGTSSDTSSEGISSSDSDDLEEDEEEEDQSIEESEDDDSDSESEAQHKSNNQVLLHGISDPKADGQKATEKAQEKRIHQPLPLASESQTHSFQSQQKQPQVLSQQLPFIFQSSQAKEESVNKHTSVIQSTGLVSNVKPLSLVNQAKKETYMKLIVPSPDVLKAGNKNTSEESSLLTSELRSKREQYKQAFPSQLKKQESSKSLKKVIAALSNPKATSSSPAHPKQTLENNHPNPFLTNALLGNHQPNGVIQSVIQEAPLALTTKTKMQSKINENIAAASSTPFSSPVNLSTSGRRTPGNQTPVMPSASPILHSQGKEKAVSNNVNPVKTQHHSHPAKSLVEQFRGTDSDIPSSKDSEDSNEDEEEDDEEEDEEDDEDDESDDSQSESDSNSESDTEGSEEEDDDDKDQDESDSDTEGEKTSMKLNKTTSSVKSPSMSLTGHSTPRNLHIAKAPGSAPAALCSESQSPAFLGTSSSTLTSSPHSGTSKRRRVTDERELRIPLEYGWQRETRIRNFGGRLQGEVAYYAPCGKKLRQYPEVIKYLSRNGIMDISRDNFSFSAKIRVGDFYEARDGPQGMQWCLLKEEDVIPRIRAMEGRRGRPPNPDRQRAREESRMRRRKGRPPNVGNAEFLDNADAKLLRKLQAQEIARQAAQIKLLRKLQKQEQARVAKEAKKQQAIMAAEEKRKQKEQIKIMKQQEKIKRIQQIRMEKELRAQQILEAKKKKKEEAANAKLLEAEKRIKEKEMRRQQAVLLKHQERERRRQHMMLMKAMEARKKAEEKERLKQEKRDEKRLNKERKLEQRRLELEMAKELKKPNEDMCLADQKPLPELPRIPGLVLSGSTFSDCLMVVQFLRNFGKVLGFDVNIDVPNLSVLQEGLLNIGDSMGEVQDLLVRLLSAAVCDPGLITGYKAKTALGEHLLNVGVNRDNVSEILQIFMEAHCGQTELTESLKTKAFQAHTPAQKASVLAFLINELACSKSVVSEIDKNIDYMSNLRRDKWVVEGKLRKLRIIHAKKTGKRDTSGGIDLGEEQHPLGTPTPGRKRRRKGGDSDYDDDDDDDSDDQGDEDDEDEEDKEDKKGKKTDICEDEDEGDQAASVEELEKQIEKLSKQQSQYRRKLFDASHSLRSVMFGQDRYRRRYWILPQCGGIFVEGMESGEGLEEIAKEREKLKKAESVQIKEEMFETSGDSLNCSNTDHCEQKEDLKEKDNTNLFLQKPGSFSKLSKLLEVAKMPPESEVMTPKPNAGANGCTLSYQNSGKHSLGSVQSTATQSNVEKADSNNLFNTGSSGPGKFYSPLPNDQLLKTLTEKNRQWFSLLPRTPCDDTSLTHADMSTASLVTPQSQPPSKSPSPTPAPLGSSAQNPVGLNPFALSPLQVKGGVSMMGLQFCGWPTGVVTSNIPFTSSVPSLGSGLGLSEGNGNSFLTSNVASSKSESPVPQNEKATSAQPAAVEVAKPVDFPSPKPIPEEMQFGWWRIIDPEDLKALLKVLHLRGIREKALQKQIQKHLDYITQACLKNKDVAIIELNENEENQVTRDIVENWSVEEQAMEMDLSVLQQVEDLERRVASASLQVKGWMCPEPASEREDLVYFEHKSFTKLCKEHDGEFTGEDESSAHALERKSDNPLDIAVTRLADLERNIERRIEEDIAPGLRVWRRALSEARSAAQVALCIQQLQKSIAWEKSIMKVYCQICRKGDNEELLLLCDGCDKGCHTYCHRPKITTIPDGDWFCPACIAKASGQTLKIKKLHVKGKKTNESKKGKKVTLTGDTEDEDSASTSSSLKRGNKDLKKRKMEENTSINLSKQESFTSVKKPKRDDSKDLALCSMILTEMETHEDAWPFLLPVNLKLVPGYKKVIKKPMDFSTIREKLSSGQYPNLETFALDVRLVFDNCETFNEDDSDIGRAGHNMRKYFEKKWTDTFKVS
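Compounds, titrated to a top concentration of 110 uM, were incubated 30 min at room temperature with preformed BAZ2B/acetyl-K14 H3 peptide complex (50 nM each). Proximity signal was measured by AlphaScreen after 20 min with beads.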
HP1b binding inh – HTS for Inhibitors of HP1-beta Chromodomain Interactions with Methylated Histone Tails; Potency, µM (series often up to 114 µM), inactives show top-dose activity change, negative = inhibition, most hits filed as inhibitors; AlphaScreen HP1-beta / biotin-H3K9me3 peptide binding; 390,000 compounds, 0.56% hits; also: nearly all actives have a fitted effect of over 70% in size
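AlphaScreen: HP1-beta (50 nM) preformed 30 min with biotin-H3(1-18)K9me3 peptide (50 nM) in PBS pH 7.4, 0.01% Tween-20. Compound added for 30 min at RT, then streptavidin donor/nickel chelate acceptor beads (10 ug/mL) for 30 min.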
G9a block – qHTS Assay for Inhibitors of Histone Lysine Methyltransferase G9a; AID 504332, 2011; Potency, µM (doses to about 102 µM), for inactives: top-dose activity, negative = inhibition, actives largely listed as inhibitors; Histone-lysine N-methyltransferase EHMT2 (Homo sapiens), Q96KQ7; G9a H3K9 monomethylation, AlphaScreen, 2 h; 350,000 compounds, 8.8% hits; also: % is scaled to controls: 0 for no effect and ±100 for the full control effect; nearly all actives have a fitted effect of over 75% in size
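G9a (20 nM) preincubated 15 min RT with compounds, then 500 nM biotinylated H3K9 peptide and 20 uM SAM added; 2 h RT reaction. Monomethyl-H3K9 product detected by AlphaScreen with anti-H3K9me1 antibody, streptavidin donor and anti-rabbit IgG acceptor beads.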
ALOX12 inh – Primary qHTS assay for inhibitors of human arachidonate 12S-lipoxygenase (ALOX12): Round 2. Polyunsaturated fatty acid lipoxygenase ALOX12 (Homo sapiens), P18054. purified 12hLO, xylenol orange hydroperoxide absorbance. Potency, µM (doses to about 108 µM), inactives show at the highest dose activity change, negative = inhibition, usual class: inhibitors. 580,000 compounds, 1.1% hits. AID 1671190, 2021; also: % is scaled to controls: 0 for no effect and ±100 for the full control effect
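Purified human 12hLO (150 nM final) in 25 mM Hepes, 0.01% Triton X-100, pH 7.0 was preincubated 15 min at room temperature with compound. Then 40 uM arachidonic acid was added, 30 min. Hydroperoxide was read by Fe-XO absorbance ratio 573/405 nm.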
* marks the source's active call; other numbers are inactive results; i = inactive; ? = inconclusive; · = no result given; [ ] = dose if it differs, or a comment. Calls follow the shape of the dose curve; as a rule, active = well fitted curve in the direction sought with a large enough effect; inconclusive = small, poorly fitted or top-dose-only effect, or another doubt; inactive = no such curve, though single readings can be large; an effect the other way counts as inactive or inconclusive. Potency is read from the fitted curve at half-maximal effect.

SMILES	Sfp PPTase inh	JMJD2A Tudor inh	BAZ2B inh	HP1b binding inh	G9a block	ALOX12 inh
Cc1ccc(CNc2oc(-c3ccco3)nc2S(=O)(=O)c2ccccc2)cc1	5%	-19%	-31%	2%	11µM*	0%
COc1ccc(-n2c(C)cc(C3=NNC(=NC4CC4)SC3)c2C)cc1	-108%	?	-11%	?	42%	?
COc1ccc(CC(=O)NCc2n[nH]c(=S)n2-c2ccc(F)cc2)cc1	9%	50µM*	-18%	31%	-36%[12.7 µM]	-17%
O=c1cc(CN2CCN(c3ccccc3F)CC2)c2cc(O)ccc2o1	·	·	·	·	·	1%
COc1ccc(NC(=O)CN(C)CC(=O)Nc2ccc3c(c2)CCC3)cc1	17%	-17%	-22%	16%	-19%	-2%
CCOc1ccc(/C=C2\SC(=S)N(C(C(=O)O)c3ccccc3)C2=O)cc1OC (stereo unspecified)	56µM*	-29%	?	16%	?	16µM*
CC1(C)CC(=O)C2=C(C1)N(c1cccc(O)c1)C1=C(C2)C(=O)CC(C)(C)C1	10µM*	8%	?	56%	2.2µM*	-15%
C/C(=N/NC(=O)c1sc(NS(=O)(=O)c2ccccc2)nc1C)c1sc(N)nc1C	2%	?	?	10%	50µM*	?
CC(C)Cc1cc(C[C@@H]2C[C@H](NC(=O)C3CCCC3)C2(C)C)no1	·	·	·	·	·	3%[176 µM]
Fc1ccc(-n2nnc(-c3cccnc3Cl)n2)cc1	3%	11%	0%	48%	-29%[59 µM]	1%
O=C(c1ccccc1OCC1CCCN(Cc2cccnc2)C1)N1CCCCC1 (stereo unspecified)	·	·	·	·	·	30%
COc1cc(NC(=O)c2ccnc(N)c2)cc(C(=O)Nc2cccc(C(F)(F)F)c2)c1	2%	?	50µM*	-8%	-11%[12.7 µM]	?
Cc1cc[n+](CC(=O)c2ccc(NC(=O)c3ccccc3)cc2)cc1	11%	-12%	4%	25%	?	4%
O=C1CNC(=O)N1c1ccc(Cl)cc1	15%	-16%	1%	49%	-4%	0%
CC(=O)c1ccc(-n2c(CCC(=O)O)ccc2-c2cccs2)cc1	20µM*	?	?	-5%	14µM*	?
CCCCCC(=O)NC(=S)Nc1ccc(N2CCOCC2)cc1	-16%	-20%	?	0%	3.5µM*	?
O=C(NNC(=S)Nc1cccc(C(F)(F)F)c1)c1cccc(Cl)c1	1%	-33%	-28%	?	?	?
O=C(O)c1cc(O)c2c(c1)[O][Bi][O]2	?	·	·	·	1µM*	·
CCCCC(=O)N1CCC(N(Cc2ccccc2)C2CCOCC2)CC1	·	·	·	·	·	5%
COc1ccc(NC2CCCN(C(=O)COc3ccc(Cl)cc3C)C2)cc1OC (stereo unspecified)	6%	?	?	-38%	50µM*	438%
O=C(Oc1ccc(C(=S)N2CCOCC2)cc1)c1cc([N+](=O)[O-])cc([N+](=O)[O-])c1	-4%	-32%	-27%	40%	35µM*	-16%
O=C(Nc1ccc2c(c1)OCCO2)N1CCCC(Cn2cnc3cccnc32)C1 (stereo unspecified)	·	·	·	·	·	-3%
CC(C)Nc1ccc2nnc(-c3ccccn3)n2n1	·	·	·	·	·	64%[176 µM]
CCOC(=O)C(Cc1ccnc2ccccc12)=NO	·	-19%	·	7%[57 µM]	·	-25%
CCOC(=O)N1CCN(C(=O)COC(=O)c2ccccc2NCCO)CC1	·	3%	36%	7%	50µM*	-19%
SMILES	Sfp PPTase inh	JMJD2A Tudor inh	BAZ2B inh	HP1b binding inh	G9a block	ALOX12 inh
CC(C)c1ccccc1OCCCCN1CCCCC1	·	-4%	·	36%	·	0%
Oc1c(Br)cc(Br)cc1CNc1ccc(F)cc1	-27%	?	40µM*	-16%	45µM*	?
COC(=O)c1ccc(CN2CCCC2)cc1	·	·	·	·	·	-7%
C[C@H](NC(=O)c1ccccc1Cl)C(=O)NCc1cccs1	11%	-14%	-19%	42%	45µM*	-28%
COc1cc(CN(C)Cc2cccc3ccccc23)cc([N+](=O)[O-])c1O	0%	?	?	-9%	71µM*	3%
COc1ccc(-c2ccc3nnc(CNC(=O)c4ccc[nH]4)n3n2)cc1	·	·	·	·	·	22%
COC(=O)CSC1=C(C#N)C(c2ccccc2F)CC(=O)N1 (stereo unspecified)	?	-6%	-2%	28%	?	?
O=C(/C=C/c1ccccc1)N/C(=C/c1ccccc1)C(=O)Nc1ccc(C(=O)O)cc1	11%	50µM*	-6%	8%	2%	-9%
Cc1ccc(/C=C/C(=O)OCC(=O)c2ccc3c(c2)NC(=O)CO3)o1	·	-23%	·	-6%	·	-13%
COC(=O)c1ccc2c(=O)n(CCCCCC(=O)N3CCN(c4ccccc4)CC3)c(=O)[nH]c2c1	-8%	56µM*	3%	-25%	-7%	0%
CCN(CC)c1nc(-c2nn[nH]n2)nc(N(CC)CC)n1	15%	89µM*	4%	23%	?	?
CC(NC(=O)c1ccco1)C(c1cccs1)N1CCN(c2ccc(F)cc2)CC1 (stereo unspecified)	2%	-35%	50µM*	-15%	50µM*	-2%
CCOC(=O)CSc1ccc2nnc(-c3cccs3)n2n1	-5%	-35%	5%	39%	10µM*	?
CC(C)c1ccc(N=C2NN=C(c3cccs3)CS2)cc1	6%	-33%	?	-15%	-4%	-19%
Cc1cccc(NC(=O)c2ccc(N3CCCCC3)c([N+](=O)[O-])c2)n1	-6%	?	11µM*	?	?	-29%
CCOC(=O)c1cc(CNC(=O)c2c(C)oc3c2CCCC3)c(C)o1	-11%	-30%	?	-9%	50µM*	-1%
CCc1cc2c(nc1CC)CCN(CC/C(C)=N/O[C@@H](C)c1cc(-c3c(C)cc(C)cc3C)no1)C2	?	·	?	·	35µM*	·
COc1ccccc1C(=O)N/C(=C\c1ccc(Br)cc1)C(=O)NCC(=O)O	11%	-7%	7%	11%	8%[59 µM]	-22%
COc1ccc(C(=S)Nc2ccc(C)cc2)cc1	32µM*	-25%	-4%	?	10µM*	?
